# Screening results deposited in PubChem BioAssay by several laboratories.
# This is a sample that favours compounds with a hit; in the whole collection about 1.2% have one here.
# GRK2 inh = blocks RNA aptamer binding to human GRK2; P25098; bead flow cytometry, FAM-aptamer displacement from GRK2; inhibition of aptamer binding, % at 10 µM; hit rate 0.59% among 330,000;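 active = inhibition of aptamer binding above 40%, roughly 3 SD of noise, on plates passing a quality check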;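 note: median bead fluorescence of bound FAM aptamer so fluorescent compounds give negative values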
# Target sequence (P25098 whole entry, looked up): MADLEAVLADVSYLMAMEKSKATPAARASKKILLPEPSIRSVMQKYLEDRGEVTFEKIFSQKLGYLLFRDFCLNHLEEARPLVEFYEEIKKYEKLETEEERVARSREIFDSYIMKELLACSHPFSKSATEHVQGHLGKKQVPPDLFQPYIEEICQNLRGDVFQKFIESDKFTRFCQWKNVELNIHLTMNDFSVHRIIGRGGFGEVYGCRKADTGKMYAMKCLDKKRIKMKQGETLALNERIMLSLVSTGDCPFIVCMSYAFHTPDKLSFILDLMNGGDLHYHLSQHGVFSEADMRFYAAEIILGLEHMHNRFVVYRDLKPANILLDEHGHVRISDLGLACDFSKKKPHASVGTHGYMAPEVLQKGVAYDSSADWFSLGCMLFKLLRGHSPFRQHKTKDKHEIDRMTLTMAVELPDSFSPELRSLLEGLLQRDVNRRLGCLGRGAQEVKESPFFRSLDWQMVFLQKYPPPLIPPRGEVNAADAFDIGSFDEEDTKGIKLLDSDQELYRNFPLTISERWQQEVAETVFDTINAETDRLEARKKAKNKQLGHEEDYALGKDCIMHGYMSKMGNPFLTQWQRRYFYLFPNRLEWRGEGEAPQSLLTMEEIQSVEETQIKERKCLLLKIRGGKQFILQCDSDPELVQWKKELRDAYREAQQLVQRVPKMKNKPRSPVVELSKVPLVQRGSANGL
# NTR1 ag = agonists of human neurotensin receptor NTR1. P30989. activation, % at 20 µM. hit rate 0.17% among 330,000. NTR1-U2OS beta-arrestin-GFP spot imaging, agonist mode;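 active = activation at or above 40% of the spot to cytoplasm intensity ratio, with at least 20 cells analyzed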;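 note: 0% = DMSO without peptide and 100% = 100 nM NTR1 peptide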
# Platelet DG rel = platelet dense granule release activity | AID 1663 | human platelet-rich plasma, SFLLRN dense granule ATP release, luminescence | inhibition, %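 (compounds screened at 7.5 µM in platelet-rich plasma)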 | hit rate 0.22% among 300,000;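 active = mean replicate score, as percent of positive control, at or above 50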
# beta cell repl = MIN6 beta-cell proliferation induction | MIN6 cells proliferation, ATPlite luminescence, 48 h; cells starved in 0.2% serum; 100% = growth in 10% serum | proliferation, % at 10 µM | hit rate 0.29% among 330,000 | AID 2380;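 active = compounds whose signal lies at least 3.5 SD above the mean of all wells on their plate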;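 note: 0% = DMSO-treated cells in low-serum medium and 100% = 10% serum control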
# GRK2 inh confirm = confirmation of human GRK2 inhibitors displacing RNA aptamer. shares compounds with GRK2 inh. bead-bound GRK2, FAM-aptamer displacement, flow cytometry. aptamer displacement, % at 10 µM. hit rate 4% among 2,000. AID 504451;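 active = aptamer displacement above 40%, near three times the noise of non-fluorescent compounds, on plates passing quality checks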;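 note: negative values mostly reflect intrinsic compound fluorescence rather than true enhancement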
# Aptamer quench 1 = fluorescent aptamer quenching in GRK2 counter-screen dose response. shares compounds with GRK2 inh. Fluorescent RNA aptamer beads, flow cytometry; stronger effect = higher value. fluorescence change (kMESF span), kMESF (concentration not given with the values). 110 tested, under 10 active;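 active = compounds whose bead fluorescence drops by more than 37 kMESF across the dose range, marking them as dye quenchers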
# FAM quench CP1 = aptamer fluorescence quenching in GRK2 counter-screen. shares compounds with GRK2 inh. Carboxyfluorescein RNA aptamer on beads, flow cytometry quenching; stronger effect = lower value. fluorescence response (% of DMSO), % at 10 µM. 2,000 tested, under 10 active;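 active = compounds that quench the bead-bound fluorescent RNA probe, cutting fluorescence to under half of the solvent control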;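 note: counterscreen run without GRK2 so only probe quenching by compound is measured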
# GRK2 confirm 2 = human GRK2 inhibition confirmation, cherry pick 2; shares compounds with GRK2 inh; bead-bound GRK2, FAM-aptamer displacement, flow cytometry; inhibition of aptamer binding, % at 10 µM; 360 tested, under 10 active; AID 504782;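 active = inhibition of aptamer binding above 40%, about triple the noise seen with nonglowing compounds, on plates passing quality control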;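 note: negative values mostly come from compounds that fluoresce themselves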
# FAM quench CP2 = quenches fluorescent RNA aptamer, GRK2 hit artifact. 360 tested, under 10 active. fluorescence response vs DMSO, % at 10 µM. shares compounds with GRK2 inh. carboxyfluorescein RNA aptamer beads, flow cytometry quenching; stronger effect = lower value;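 active = response vs DMSO under 50%, meaning signal dropped by over half, treated as fluorescence quencher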;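 note: labelled aptamer on streptavidin beads without GRK2 as a quench counter-screen; 100% = bead fluorescence of DMSO wells and lower means quenching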
# Active calls of the source: *; ? = inconclusive; · = no result given.
SMILES,GRK2 inh,NTR1 ag,Platelet DG rel,beta cell repl,GRK2 inh confirm,FAM quench CP1,others
O=C(Nc1cccc(Cl)c1)c1cnc[nH]1,58.0*,-2.1,6.6,3.8,3.5,92.2,
COc1ccc(F)cc1C1=CC(=O)C[C@H](c2ccc3c(c2)OCO3)C1,41.0*,1.7,·,-5.4,19.1,98.3,
C=C(C)C(=O)Nc1cccc(C2=NOC3(C2)C[C@H](C(N)=O)N(C(=O)c2ccccc2)C3)c1 (some centres not stated),48.0*,-2.9,8.5,0.4,20.1,118.7,Aptamer quench 1=4.2
COc1ccc(-n2nc(C(=O)NCC(=O)N3CCCC3)c3ccccc3c2=O)cc1Cl,0.0,-0.1,4.9,0.0,·,·,
CC(=O)N(CCc1ccccc1C)Cc1cc2ccc(C)cc2[nH]c1=O,61.0*,0.1,2.1,-1.2,-0.5,103.7,
O=C(NCCCN1CCOCC1)C1(c2ccccc2)CCOCC1,0.0,0.1,2.0,-1.2,·,·,
CC(=O)c1ccc(NC(=O)CCS(=O)(=O)c2ccc3c(c2)n(C)c(=O)c(=O)n3C)cc1,48.0*,3.8,6.8,0.0,35.6,105.3,GRK2 confirm 2=25.5;FAM quench CP2=99.0
Cc1ccc(C)n1-n1c(C)nc2sc(-c3ccccc3)cc2c1=O,1.0,6.2,16.8,-4.1,·,·,
Cc1c(C(=O)O)cccc1-c1ccc(C=O)o1,11.0,-1.1,8.7,0.0,·,·,
COC(=O)c1sc(NC(=O)COc2cccc(C)c2)nc1C,72.0*,-1.2,-13.4,-2.1,·,·,GRK2 confirm 2=-12.3;FAM quench CP2=105.0
CN1CCN(c2ccc(-c3cccc(NC(=O)COc4ccc(Cl)cc4)c3)nn2)CC1,0.0,1.9,-7.6,-7.7,-13.3,99.8,
COc1ccccc1CNC(=O)C(CCSC)NC(=O)c1cccc(S(=O)(=O)N2CCOCC2)c1 (configuration not stated),0.0,2.7,·,-3.2,·,·,
CS(=O)(=O)Nc1ccccc1C(=O)Nc1cccc(Cl)c1,2.0,0.4,-0.7,-1.5,·,·,
CC1CCCC(NC(=O)CSc2ccc(F)cc2)C1C (configuration not stated),1.0,-0.1,-7.5,2.2,·,·,
Cc1ccc(NC(=O)CCCCCN2C(=O)[C@@H]3Cc4ccccc4CN3C2=O)cc1,0.0,0.6,0.6,0.1,·,·,
CN(C)C(=O)CCc1ccc2c3c([nH]c2c1)[C@]1(C)[C@@H](C(=O)N2CCCCC2)C[C@H](CC(=O)NC(C)(C)C)C(=O)N1CC3,0.0,1.2,·,·,·,·,
CC1CCCN(C(=O)c2ccc(NS(=O)(=O)c3cccc([N+](=O)[O-])c3)cc2)C1 (configuration not stated),0.0,-0.6,-0.7,-3.3,·,·,
COc1ccccc1N1CCN(Cc2nc3ccccc3c(=O)n2CC(C)=O)CC1,0.0,-0.5,1.6,-1.9,·,·,GRK2 confirm 2=15.6;FAM quench CP2=?
COc1cc(C(=O)NCc2nnc(SCC(=O)Nc3cc(C)on3)o2)cc(OC)c1OC,74.0*,0.0,2.3,-1.2,0.0,103.2,
Cc1ccc(-c2ccc(=O)n(Cc3c(F)cccc3Cl)n2)cc1,0.0,12.2,2.7,-4.7,·,·,
Cc1nc([N+](=O)[O-])cn1CC(=O)Nc1ccc(F)c(Cl)c1,51.0*,-0.5,-1.9,-3.1,-1.5,94.7,
O=C(O)Cc1ccc(NC(=O)c2ccc(NC(=O)c3ccco3)cc2)cc1,48.0*,-1.5,-4.8,0.4,0.7,98.0,
O=C(Cn1nnc(-c2ccccc2)n1)NCC(=O)Nc1ccc(F)c(F)c1F,0.0,-0.6,·,-3.5,0.3,96.6,
COc1cc(CNCc2cccs2)ccc1OCc1ccccc1,30.0,1.9,0.5,-2.9,-2.0,103.2,
CC1CCN(C(=O)c2[nH]cnc2C(=O)Nc2cccc(Cl)c2)CC1,0.0,5.1,·,-2.1,-3.8,102.9,Aptamer quench 1=-11.5
SMILES,GRK2 inh,NTR1 ag,Platelet DG rel,beta cell repl,GRK2 inh confirm,FAM quench CP1,others
CC(=O)Nc1ccc(NC(=O)CCS(=O)(=O)c2ccc3c(c2)oc(=O)n3C)cc1,0.0,1.1,12.6,1.4,·,·,
O=C1C2CCCN2C(=O)N1CCCCN1CCN(c2cccc(Cl)c2)CC1 (configuration not stated),100.0*,-0.7,5.5,0.2,·,·,GRK2 confirm 2=3.5;FAM quench CP2=99.0
Cc1c(Br)c(O)c(Br)c(O)c1/C=N/n1c(-c2ccccc2)n[nH]c1=S,46.0*,1.4,-2.2,1.6,-0.5,99.7,
Cc1ccc(C(=O)Sc2cccccc2=O)cc1,1.0,25.4,-15.3,-6.1,·,·,
Cc1ccc(-c2nc(N/N=C/c3cccc([N+](=O)[O-])c3)c3ccccc3n2)cc1,0.0,14.3,16.0,-6.1,·,·,
NC(=O)c1cc2cc(Cl)ccc2o/c1=N/NC(=O)c1cccs1,0.0,1.5,-1.6,1.8,·,·,
C=CCn1c[n+](CC(=O)c2ccc(Br)s2)c2ccccc21,57.0*,-1.4,-4.3,2.7,-3.6,103.3,
O=C1NC(=O)c2cc(NC(=O)C3CCCCC3)ccc21,100.0*,-0.2,-1.0,-3.5,-9.3,98.5,
Cc1ccc2c(nc3s/c(=C\c4ccc(-c5ccccc5C(=O)O)o4)c(=O)n32)c1C,49.0*,5.6,-5.6,-2.7,2.4,104.9,
Cc1cc(/C=c2\sc3nc4ccccc4n3c2=O)c(C)n1-c1ccc(C(=O)O)cc1,·,·,-4.8,·,·,·,
CC1(C)CC(NC(=S)Nc2ccc(S(N)(=O)=O)cc2)CC(C)(C)N1,72.0*,1.1,13.8,0.1,-2.6,104.1,
Cc1cc2ccccc2n1CCNC(=O)C1CCCC1,99.0*,0.8,0.7,-3.5,-0.7,100.4,GRK2 confirm 2=-1.1;FAM quench CP2=99.0
O=C(COC(=O)/C=C/c1cccc(F)c1)Nc1ncccn1,45.0*,0.2,8.3,1.6,30.9,99.8,
COc1ccc(S(=O)(=O)NCCC(=O)N2CCCN(C)CC2)cc1,0.0,-0.5,·,-1.3,·,·,
COc1ccc2c(c1)CCc1c(C(=O)NCCCn3ccnc3)noc1-2,51.0*,-0.1,7.3,-2.5,-6.3,98.1,
COc1ccc(S(=O)(=O)N2CCN(C(=O)Cc3ccsc3)CC2)cc1,·,-0.9,·,-2.9,·,·,
Cc1ccc(C(C)(C)C)c(SCC(=O)Nc2nnc(C)s2)c1,0.0,2.8,3.6,1.1,·,·,
